The source of these data is PubChem BioAssay (NCATS).

For experiment [1], the target named is Cellular tumor antigen p53 (Homo sapiens) (UniProt P04637). Kind of experiment: Primary qHTS for small molecule compounds that upregulate eGFP-tagged delta133p53alpha (in N-terminal) cells. (AID 2060322). Further: nearly all actives have a fitted effect of over 75% in size.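 On activation: cells pre-induced with doxycycline then dosed without doxycycline; series mostly up to about 56 µM; 0% = DMSO vehicle and 100% = reference activator.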 The following applies: NCI-H358 eGFP-delta133p53alpha fluorescence, 24 h; activation: stronger effect = higher value. The essentials: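 NCI-H358 cells pre-induced 24 h with 10 ng/ml doxycycline for eGFP-delta133p53alpha, plated dox-free and exposed 24 h at 37C to titrated compounds. Fixed, Hoechst-stained; gated GFP peak intensity by laser scanning cytometry, normalized to DMSO (0%) and 57.5 uM 5-azacytidine (100%).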
Chain of Cellular tumor antigen p53 (Homo sapiens) (P04637 whole entry, looked up): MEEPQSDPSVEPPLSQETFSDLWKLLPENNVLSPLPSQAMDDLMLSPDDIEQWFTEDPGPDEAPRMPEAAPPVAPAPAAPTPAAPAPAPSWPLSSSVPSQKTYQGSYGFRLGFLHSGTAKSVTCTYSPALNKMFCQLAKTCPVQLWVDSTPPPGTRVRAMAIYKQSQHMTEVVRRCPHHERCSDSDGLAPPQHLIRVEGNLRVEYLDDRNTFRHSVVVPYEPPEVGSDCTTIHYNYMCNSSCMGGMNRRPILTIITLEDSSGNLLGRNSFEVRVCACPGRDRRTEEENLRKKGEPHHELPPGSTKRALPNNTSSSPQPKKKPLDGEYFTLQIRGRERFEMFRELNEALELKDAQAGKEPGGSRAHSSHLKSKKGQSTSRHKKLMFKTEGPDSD

The nature of experiment [2]: BET inhibitor-based combinations targeting novel dependencies in MECOM-rearranged (r) AML: SET-2 cell line (AID 2202231). Further: nearly all actives have a fitted effect of over 35% in size.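 On viability: plate controls were DMSO treated cells for no effect and wells without cells for full effect.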 The following applies: SET-2 AML cells viability, CellTiter-Glo luminescence, 48 h; viability: stronger effect = lower value, concentration not given here. Put shortly:
(§1)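 Here, 11-point titrations of each agent were applied to 500 seeded cells and incubated 48 hr; CellTiter-Glo signal, scaled against DMSO and empty wells, was integrated as AUC, then Z-scored within the individual line.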

A short description of experiment [3]: BET inhibitor-based combinations targeting novel dependencies in MECOM-rearranged (r) AML: OCI-AML3 cell line (AID 2202232). Further: nearly all actives have a fitted effect of over 35% in size. The following applies: Potency: OCI-AML3 viability. Put shortly: as §1
Experiment [4] in a line: BET inhibitor-based combinations targeting novel dependencies in MECOM-rearranged (r) AML: MV-4-11 cell line (AID 2202233). Further: nearly all actives have a fitted effect of over 45% in size. The essentials:
(§2)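 Normalized to DMSO and empty-well controls, the luminescence data from CellTiter-Glo after 48 hr drug exposure were fitted across 11 concentrations. Reported metrics are area under the dose-response curve and its Z-transformed form.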

Experiment [5] can be described thus: BET inhibitor-based combinations targeting novel dependencies in MECOM-rearranged (r) AML: AML-191 cell line (AID 2202236; further: nearly all actives have a fitted effect of over 35% in size). The essentials: as §1
Experiment [6] is described as follows: BET inhibitor-based combinations targeting novel dependencies in MECOM-rearranged (r) AML: HNT-34 cell line (AID 2202234). Further: nearly all actives have a fitted effect of over 35% in size. The essentials: as §2
The nature of experiment [7]: BET inhibitor-based combinations targeting novel dependencies in MECOM-rearranged (r) AML: AML-194 cell line (AID 2202237; further: nearly all actives have a fitted effect of over 40% in size). The essentials:
as §1

A short description of experiment [8]: BET inhibitor-based combinations targeting novel dependencies in MECOM-rearranged (r) AML: UCSD-AML1 cell line (AID 2202235). Further: nearly all actives have a fitted effect of over 40% in size. The essentials:
as §2

Several values for one entry are separate records, joined by “and”; a condition that tells them apart may be missing. Identical values can stand only once. Results filed as inconclusive are left out. A number with no mark means an inactive call. Activity calls are given as the source filed them. The call rests on the fitted dose curve; in most records, active means well fitted curve in the direction sought with a large enough effect; inconclusive means small, poorly fitted or top-dose-only effect, or another doubt; inactive means no such curve, though single readings can be large; an effect the other way counts as inactive or inconclusive.
Potency means the concentration at half of the fitted maximal effect.

As to `CC(C)(F)C[C@H](N[C@@H](c1ccc(-c2ccc(S(C)(=O)=O)cc2)cc1)C(F)(F)F)C(=O)NC1(C#N)CC1`, the activation in experiment [1] was -2.96%. Further, the viability in experiment [2] was 104%. Also, the Potency entry in experiment [3] and in experiment [5] was “inactive” in each case. For the same compound, the Potency in experiment [4] was 4680 nM (active).

Turning to `Cc1ccc(O)c(C(CCN(C(C)C)C(C)C)c2ccccc2)c1` (stereo not given), the activation in experiment [1] was 47.6%. Further, the viability in experiment [2] is 117%. Besides, the Potency entry in experiment [3], in experiment [4], in experiment [6] and in experiment [7] was “inactive” throughout.

Take `Cc1cccc(-c2nn(C(=S)Nc3ccccc3)cc2-c2ccnc3ccccc23)n1`: the activation in experiment [1] is 44.1%. The viability in experiment [2] was 97.5%. Also, the Potency entry in experiment [3], in experiment [4], in experiment [8], in experiment [5] and in experiment [7] was “inactive” in each case.

For the compound `C[C@@H](Oc1cc(-n2cnc3ccc(CN4CCN(C)CC4)cc32)sc1C(N)=O)c1ccccc1C(F)(F)F`, the activation in experiment [1] is 2.47%. In addition, the Potency in experiment [2] was 105 nM (active); in experiment [3], 46.8 nM (active); in experiment [4], 105 nM (active); in experiment [8], 118 nM (active); in experiment [5] it was 93.4 nM (active).

For `O=C1C(Cl)=C(NCCN2CCOCC2)C(=O)c2ncccc21`, the Potency in experiment [1] was 27300 nM (active); in experiment [2], 3720 nM (active); in experiment [3], 3720 nM (active); in experiment [4], 2090 nM (active); in experiment [8], 8330 nM (active); in experiment [5] it was 7420 nM (active). Moreover, in experiment [7], the Potency is 7420 nM (active).

Turning to `COc1c(C)c2c(c(O)c1C/C=C(\C)CCC(=O)O)C(=O)OC2`, the activation in experiment [1] is 7.34%. Besides, the Potency in experiment [2] was 1180 nM (active); in experiment [3], 1320 nM (active); in experiment [4], 742 nM (active); in experiment [8], 833 nM (active); in experiment [5] it was 1050 nM (active); in experiment [7], 1320 nM (active).

Turning to `CC1=C(C)C(=O)C(C(CCCCCC(=O)O)c2ccccc2)=C(C)C1=O` (stereo not given), the activation in experiment [1] was -10.7% and 34%. Also, in experiment [2], the viability is 93.3%. Moreover, the Potency result in experiment [3], in experiment [4], in experiment [8], in experiment [5] and in experiment [7] was “inactive” in each case.

For the compound `O=C(Nc1cc(Cl)cc2c1[nH]c1cnccc12)c1cccnc1`, the activation in experiment [1] was 15.9%. Also, the viability in experiment [2] was 102%. For the same compound, the Potency entry in experiment [3], in experiment [4], in experiment [8] and in experiment [5] was “inactive” throughout.

`COc1cc2c(cc1OC)[C@@H]1C(=O)c3ccc4c(c3O[C@@H]1CO2)C=CC(C)(C)O4`: in experiment [1], the activation is -3.86%. For the same compound, the Potency is 13200 nM (active) in experiment [2]; 525 nM (active) in experiment [3]; 6610 nM (active) in experiment [4]; 23500 nM (active) in experiment [6]; 9340 nM (active) in experiment [5]; 20900 nM (active) in experiment [7].

As to `Cc1ccc(C(=O)Nc2cccc(C(F)(F)F)c2)cc1Nc1nc(-c2cccnc2)nc2c1cnn2C`, the activation in experiment [1] was 9.99%. In addition, the Potency in experiment [2] is 20900 nM (active); in experiment [3], 8330 nM (active); in experiment [4] it was 16600 nM (active); in experiment [6], 9340 nM (active); in experiment [5], 8330 nM (active); in experiment [7] it was 10500 nM (active).

Consider `O=C(O)[C@@H](c1ccc(OCc2ccc3ccccc3n2)cc1)C1CCCC1`, for which the activation in experiment [1] is -11.6%. In addition, the viability in experiment [2] is 99.7%. For the same compound, the Potency entry in experiment [3], in experiment [8], in experiment [5] and in experiment [7] was “inactive” in each case. For the same compound, the Potency in experiment [4] was 13200 nM (active).

Turning to `COc1cc(S(C)(=O)=O)ccc1Nc1nc2ccc(-c3ccc(NC(=O)[C@H](C)c4ccc(F)cc4)cc3)cn2n1`, the activation in experiment [1] was -11.7%. In addition, the Potency in experiment [2] was 235 nM (active); in experiment [3], 934 nM (active); in experiment [4] it was 1180 nM (active); in experiment [8], 1320 nM (active); in experiment [7], 1320 nM (active).

As for `O=C(NCCS(=O)(=O)c1ccc(C(F)(F)F)cn1)c1ccc(Cl)cc1`, the activation in experiment [1] is 6.23%. Besides, the viability in experiment [2] was 108%. For the same compound, the Potency result in experiment [3], in experiment [4], in experiment [6], in experiment [5] and in experiment [7] was “inactive” each time.

Take `C[C@H](NC(=O)Cc1cc(F)cc(F)c1)C(=O)N[C@H](C(=O)OC(C)(C)C)c1ccccc1`: the activation in experiment [1] is 11.5%. In experiment [2], the viability is 118%. Further, the Potency entry in experiment [3], in experiment [4], in experiment [8], in experiment [5] and in experiment [7] was “inactive” each time.

Regarding `O=C(O)C(O)Cc1ccc(O)c(O)c1` (stereo not given), the activation in experiment [1] was -12.6%. The viability in experiment [2] is 99.8%. Also, the Potency result in experiment [3], in experiment [4] and in experiment [5] was “inactive” each time.

Consider `C[C@H]1C[C@@H]2[C@H]([C@@H](O)C[C@@]3(C)[C@H]2CC[C@]3(O)C(=O)CO)[C@@]2(C)C=CC(=O)C=C12`, for which the activation in experiment [1] is 5.86%. In addition, the viability in experiment [2] is 114%. In addition, the Potency entry in experiment [3], in experiment [4] and in experiment [8] was “inactive” in each case. Moreover, the Potency was 263 nM (active) in experiment [5] and 209 nM (active) in experiment [7].

With `C[C@@H]1C[C@H]2[C@@H]3CCC4=CC(=O)C=C[C@]4(C)[C@@]3(F)[C@@H](O)C[C@]2(C)[C@@]1(O)C(=O)CO`, the activation in experiment [1] was -11.9%. In addition, in experiment [2], the viability is 112%. Besides, the Potency entry in experiment [3], in experiment [4] and in experiment [8] was “inactive” throughout.

Regarding `CC(C)(C)NC(=O)[C@H]1CC[C@H]2[C@@H]3CC[C@H]4NC(=O)C=C[C@]4(C)[C@H]3CC[C@]12C`, in experiment [1], the activation is -14.2% and -4.21%. Also, the viability in experiment [2] was 98.4%. Besides, the Potency entry in experiment [3], in experiment [6], in experiment [8], in experiment [5] and in experiment [7] was “inactive” in each case.

Consider `CCOC(=O)C1=C[C@@H](OC(CC)CC)[C@H](NC(C)=O)[C@@H](N)C1`, for which the activation in experiment [1] was -8.89%. Further, the viability in experiment [2] is 112%. For the same compound, the Potency result in experiment [3], in experiment [6], in experiment [8], in experiment [5] and in experiment [7] was “inactive” each time.

For `COc1ccc(-c2cc(=O)c3c(O)cc(O[C@@H]4O[C@H](CO[C@@H]5O[C@@H](C)[C@H](O)[C@@H](O)[C@H]5O)[C@@H](O)[C@H](O)[C@H]4O)cc3o2)cc1O`, in experiment [1], the activation is 25.9%. The viability in experiment [2] is 112%. The Potency entry in experiment [3], in experiment [6], in experiment [8], in experiment [5] and in experiment [7] was “inactive” each time.
